Measured values as given in PubChem BioAssay (Tox21).
Results filed as inconclusive are left out. Activity calls are given as the source filed them. Unless noted, calls follow the shape of the dose curve; as a rule, active = well fitted curve in the direction sought with a large enough effect in the repeat runs; inconclusive = weak or mixed curves; inactive = flat fitted curve, though single readings scatter.

Tests used:
[1] = qHTS assay to test for compound auto fluorescence at 535 nm (green) in HEK293 cells (AID 720680)
[2] = qHTS assay to test for compound auto fluorescence at 535 nm (green) in HEK293 cell free culture (AID 720682)
Summary of the method: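 Green-label autofluorescence (485 nm excitation, 535 nm emission) measured on compound added to cell-free culture medium (DMEM, 10% FBS). Output is expressed relative to fluorescein.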

[3] = qHTS assay to test for compound auto fluorescence at 590 nm (red) in HEK293 cell free culture (AID 720683)
Summary of the method: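 Cell-free wells of DMEM with 10% FBS received compound, and intrinsic fluorescence was read at excitation/emission 540/590 nm. Values expressed as equivalence to Rose Bengal sodium.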

[4] = qHTS assay to test for compound auto fluorescence at 460 nm (blue) in HepG2 cell free culture (AID 720685)
Summary of the method: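 Cell-free plates of MEM plus 10% FBS received 23 nL compound or DMSO vehicle; blue-channel (405/460 nm) intensity scored against triamterene as reference fluorophore.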

[5] = qHTS assay to test for compound auto fluorescence at 535 nm (green) in HepG2 cell free culture (AID 720686)
[6] = qHTS assay to test for compound auto fluorescence at 460 nm (blue) in HepG2 cells (AID 720687)
Summary of the method: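 HepG2 cells in MEM with 10% FBS, attached overnight at 37 C, were exposed to compound or DMSO for 1 hr at 37 C, 5% CO2. Blue fluorescence was read at 405/460 nm, with triamterene as reference fluorophore.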

[7] = target: Glucocorticoid receptor (Homo sapiens) (UniProt P04150); experiment: qHTS assay to identify small molecule agonists of the glucocorticoid receptor (GR) signaling pathway (AID 720691; active = well fitted activation curve with a large enough effect in the signal ratio in the repeat runs, not every such curve was filed as active; the % refers to the signal ratio)
Summary of the method: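 Measures GR pathway activation through a GRE-beta-lactamase reporter stably integrated in HeLa cells, with 18 h compound treatment at 37 C and fluorescence detection using a FRET substrate.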

[8] = qHTS assay to test for compound auto fluorescence at 590 nm (red) in HepG2 cell free culture (AID 720684)
Summary of the method: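 Auto fluorescence equivalency versus Rose Bengal sodium, red channel Ex/Em 540/590 nm; compounds in cell-free MEM/10% FBS; DMSO vehicle control.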

[9] = target: Glucocorticoid receptor (Homo sapiens) (UniProt P04150); experiment: qHTS assay to identify small molecule antagonists of the glucocorticoid receptor (GR) signaling pathway (AID 720692; active = well fitted inhibition curve with a large enough effect in the signal ratio in the repeat runs, not every such curve was filed as active; the % refers to the signal ratio; also: potency is read from the fitted curve at half-maximal effect)
Summary of the method: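 Tox21 10K library screened in concentration-response for blockade of dexamethasone (5 nM final)-induced GRE-bla reporter activity in HeLa cells; 18 h treatment, fluorescence read.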
% is scaled to controls: 0 for no effect and ±100 for the full control effect.

Glucocorticoid receptor (Homo sapiens), sequence (P04150 whole entry, looked up): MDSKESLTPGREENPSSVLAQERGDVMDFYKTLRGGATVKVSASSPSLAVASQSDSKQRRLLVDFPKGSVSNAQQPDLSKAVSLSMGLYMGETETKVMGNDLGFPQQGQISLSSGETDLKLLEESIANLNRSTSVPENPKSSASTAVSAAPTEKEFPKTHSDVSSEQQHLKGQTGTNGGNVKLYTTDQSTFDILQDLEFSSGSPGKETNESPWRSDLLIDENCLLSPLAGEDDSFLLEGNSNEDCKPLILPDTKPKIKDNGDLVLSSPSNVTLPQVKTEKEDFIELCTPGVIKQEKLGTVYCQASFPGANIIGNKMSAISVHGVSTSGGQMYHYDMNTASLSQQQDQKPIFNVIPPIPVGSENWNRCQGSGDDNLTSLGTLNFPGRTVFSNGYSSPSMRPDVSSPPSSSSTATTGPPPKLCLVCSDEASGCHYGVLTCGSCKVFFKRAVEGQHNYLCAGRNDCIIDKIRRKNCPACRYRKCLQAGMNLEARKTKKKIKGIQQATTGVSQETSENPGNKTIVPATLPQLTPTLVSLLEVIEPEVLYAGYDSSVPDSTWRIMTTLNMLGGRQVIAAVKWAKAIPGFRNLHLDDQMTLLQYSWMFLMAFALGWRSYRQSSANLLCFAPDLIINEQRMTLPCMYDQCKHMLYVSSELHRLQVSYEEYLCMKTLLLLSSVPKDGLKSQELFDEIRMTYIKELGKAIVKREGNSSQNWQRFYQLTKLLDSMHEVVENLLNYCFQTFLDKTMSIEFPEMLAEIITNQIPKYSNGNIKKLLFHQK

O=C(Nc1ccccc1)N(Cc1ccc(Cl)cc1)C1CCCC1
inactive: outcome [1] | outcome [2] | outcome [3] | outcome [4] | outcome [5] | outcome [6] | outcome [7]

O=[N+]([O-])c1cccc2c([N+](=O)[O-])cccc12
inactive: outcome [1] | outcome [2] | outcome [3] | outcome [8] | outcome [4] | outcome [6] | Potency [9]

COc1cc2c(cc1OC)[C@@]13CCN4CC5=CCO[C@H]6CC(=O)N2[C@H]1[C@H]6[C@H]5C[C@H]43
inactive: outcome [1] | outcome [2] | outcome [3] | outcome [8] | outcome [4] | outcome [6]

CCOC(=O)CP(=O)(OCC)OCC
inactive: outcome [1] | outcome [2] | outcome [3] | outcome [8] | outcome [4] | outcome [6]

CCN(Cc1ccc(Cl)nc1)/C(=C/[N+](=O)[O-])NC
inactive: outcome [1] | outcome [2] | outcome [3] | outcome [8] | outcome [4] | outcome [5] | outcome [6] | outcome [7] | Potency [9]

CCC(=O)c1ccccc1
inactive: outcome [1] | outcome [2] | outcome [3] | outcome [8] | outcome [4] | outcome [5] | outcome [6]

COc1cc(C[C@@H](C)N)c(OC)cc1C
inactive: outcome [1] | outcome [2] | outcome [3] | outcome [8] | outcome [4] | outcome [5] | outcome [6] | outcome [7] | Potency [9]

OC(c1ccccc1)(c1ccccc1)C1CCNCC1
inactive: fluorescence, % of fluorescein [1] 0.0137% [at 18.6 µM] | activity change [2] 0.0163% [at 18.6 µM] | fluorescence, % of fluorescent control [3] 0.068% [at 18.6 µM] | fluorescence, % of Rose Bengal [8] -0.191% [at 18.6 µM] | fluorescence, % of fluorescent control [4] -0.0381% [at 18.6 µM] | fluorescence, % of fluorescent control [6] 0.186% [at 18.6 µM] | outcome [7]

CCNc1nc(NC(C)C)nc(OC)n1
inactive: outcome [1] | outcome [2] | outcome [3] | outcome [8] | outcome [4] | outcome [5] | outcome [6] | Potency [9]

CCc1cc2c(s1)-n1c(C)nnc1CN=C2c1ccccc1Cl
inactive: outcome [1] | outcome [2] | outcome [3] | outcome [4] | outcome [5] | outcome [6] | outcome [7]
active: Potency [9] 19 µM

ClC(Br)Br
inactive: outcome [1] | outcome [2] | outcome [3] | outcome [8] | outcome [4] | outcome [5] | outcome [6] | Potency [9]

C[N+](C)=CCl
inactive: outcome [1] | outcome [2] | outcome [3] | outcome [8] | outcome [4] | outcome [5] | outcome [6] | outcome [7]
